Assay results reported in PubChem BioAssay (NCI).
The panel holds about 83,000 compounds, 20% with a hit somewhere; the sample as a whole holds those more often.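 Activity criterion: percent growth below 10, measured after cells in 96-well plates were exposed to a single compound concentration for 48 hours.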 Activity calls are given as the source filed them.

What was measured:
Assay in all cases: NCI-60 one-dose screen, 48 h (100 = growth as untreated, 0 = no growth, -100 = all killed)
Conditions in all cases: 10 µM unless noted
NCI-H23 lung = test system: NCI-H23 lung
NCI-H226 lung = test system: NCI-H226 lung
NCI-H322M lung = test system: NCI-H322M lung
HOP-62 NSCLC = test system: HOP-62 NSCLC
HOP-92 NSCLC = test system: HOP-92 NSCLC
NCI-H522 lung = test system: NCI-H522 lung
A549/ATCC NSCLC = test system: A549/ATCC NSCLC
786-0 renal = test system: 786-0 renal
COLO 205 colon = test system: COLO 205 colon
DU-145 prostate = test system: DU-145 prostate
K-562 leukemia = test system: K-562 leukemia
MALME-3M melanoma = test system: MALME-3M melanoma
MDA-MB-231 breast = test system: MDA-MB-231 breast
RXF 393 renal = test system: RXF 393 renal
SF-268 CNS = test system: SF-268 CNS
SF-295 CNS = test system: SF-295 CNS
SF-539 CNS = test system: SF-539 CNS
UACC-257 melanoma = test system: UACC-257 melanoma
M14 melanoma = test system: M14 melanoma

Measured: growth

COc1cc(/C=N/NC(=O)c2ccc(OCc3nc4ccc(C)cc4[nH]3)cc2)cc(OC)c1OC
inactive: NCI-H23 lung 22.3% | NCI-H226 lung 43% | NCI-H322M lung 66.2% | HOP-62 NSCLC 62.5% | HOP-92 NSCLC 96.5% | NCI-H522 lung 28.1% | A549/ATCC NSCLC 28.4% | 786-0 renal 41.2% | DU-145 prostate 62.2% | K-562 leukemia 17.7% | MDA-MB-231 breast 87.8% | RXF 393 renal 39.6% | SF-268 CNS 78.7% | SF-295 CNS 40.4% | SF-539 CNS 49.2% | UACC-257 melanoma 11.3% | M14 melanoma 33%
active: COLO 205 colon 8.02% | MALME-3M melanoma 4.8%

COc1cccc(NC(=O)c2ccc(NC(=O)CCl)s2)c1
inactive: NCI-H23 lung 11.9% | NCI-H226 lung 61.5% | NCI-H322M lung 101% | HOP-62 NSCLC 64.2% | HOP-92 NSCLC 85.9% | A549/ATCC NSCLC 39.7% | COLO 205 colon 40.2% | DU-145 prostate 88.1% | MALME-3M melanoma 45.5% | RXF 393 renal 56.9% | SF-268 CNS 45.7% | SF-295 CNS 65.4% | SF-539 CNS 38.4% | UACC-257 melanoma 27.7% | M14 melanoma 14.2%
active: NCI-H522 lung -79.7% | 786-0 renal -86.8% | K-562 leukemia 4.03% | MDA-MB-231 breast -26.5%

COc1ccc(N=Nc2c(N)nn3c(N)c(C#N)c(-c4ccc(F)cc4)nc23)cc1
active: MDA-MB-231 breast -9.82% | SF-539 CNS -5.21%
inactive: NCI-H23 lung 39.7% | NCI-H226 lung 55% | NCI-H322M lung 77% | HOP-62 NSCLC 59.6% | NCI-H522 lung 40.7% | A549/ATCC NSCLC 86.8% | 786-0 renal 32% | COLO 205 colon 105% | DU-145 prostate 58.8% | K-562 leukemia 68.6% | MALME-3M melanoma 48.7% | RXF 393 renal 35.1% | SF-268 CNS 61.2% | SF-295 CNS 63% | UACC-257 melanoma 105% | M14 melanoma 80.2%

COc1ccc(-c2nc3ccccc3n2CC(=O)N=Nc2c(O)[nH]c3ccc(OC)cc23)cc1
active: NCI-H226 lung -18.8% | HOP-92 NSCLC -7.89% | DU-145 prostate 3.7% | SF-539 CNS -34.7%
inactive: NCI-H23 lung 89.7% | NCI-H322M lung 89.4% | HOP-62 NSCLC 67.4% | NCI-H522 lung 47.8% | A549/ATCC NSCLC 37% | 786-0 renal 42.4% | COLO 205 colon 36% | K-562 leukemia 32.5% | MALME-3M melanoma 30.6% | MDA-MB-231 breast 66.5% | RXF 393 renal 10.6% | SF-268 CNS 77.5% | SF-295 CNS 104% | UACC-257 melanoma 60.8% | M14 melanoma 64.5%

O=C(CSc1nc2sc3c(c2c(=O)n1-c1ccc(Cl)cc1)CCCC3)N/N=C/C=C/c1ccccc1
active: NCI-H23 lung -74.7% | NCI-H226 lung -36.1% | HOP-62 NSCLC -71.3% | HOP-92 NSCLC 9.97% | NCI-H522 lung 2.3% | A549/ATCC NSCLC -18.3% | 786-0 renal -45.2% | COLO 205 colon -45.4% | MALME-3M melanoma -97% | MDA-MB-231 breast -69.4% | RXF 393 renal -67.1% | SF-539 CNS -35.2% | UACC-257 melanoma 1.05% | M14 melanoma -65.9%
inactive: NCI-H322M lung 34.8% | DU-145 prostate 26.7% | K-562 leukemia 19.4% | SF-268 CNS 55.1% | SF-295 CNS 12%

Cc1nn(-c2ccccc2)c2ncn(CC(=O)N/N=C/c3ccccc3O)c(=O)c12
inactive: NCI-H23 lung 40.7% | NCI-H226 lung 47.6% | NCI-H322M lung 39.1% | HOP-62 NSCLC 27.4% | HOP-92 NSCLC 55.8% | NCI-H522 lung 21% | A549/ATCC NSCLC 38.9% | 786-0 renal 37.2% | COLO 205 colon 10.3% | DU-145 prostate 51.6% | K-562 leukemia 26.5% | MALME-3M melanoma 55.9% | MDA-MB-231 breast 35.9% | RXF 393 renal 42.2% | SF-268 CNS 38.9% | SF-295 CNS 24.9% | SF-539 CNS 46.7% | UACC-257 melanoma 54.9% | M14 melanoma 45.2%

COc1ccc2c(c1)C(=O)N(C)C2C1c2c(cc3c(c2OC)OCO3)CCN1C (stereo unspecified)
inactive: NCI-H23 lung 64.9% | NCI-H226 lung 65.1% | NCI-H322M lung 75.9% | HOP-62 NSCLC 54.5% | HOP-92 NSCLC 78.7% | NCI-H522 lung 36% | A549/ATCC NSCLC 57.9% | 786-0 renal 65.9% | COLO 205 colon 33.1% | DU-145 prostate 73.2% | K-562 leukemia 16.6% | MALME-3M melanoma 33.8% | MDA-MB-231 breast 66.7% | RXF 393 renal 19.8% | SF-268 CNS 66% | SF-295 CNS 26.7% | SF-539 CNS 45.5% | UACC-257 melanoma 71% | M14 melanoma 36.6%

C[C@@H]1CN(c2ccc3ncc(C#Cc4cncc(C(=O)Nc5ccc(CN6CCN(C)CC6)c(C(F)(F)F)c5)c4)n3n2)C[C@@H](C)O1
active: NCI-H23 lung -87.5% | NCI-H226 lung -86.3% | NCI-H322M lung -78.9% | HOP-62 NSCLC -59.8% | HOP-92 NSCLC -87.7% | NCI-H522 lung -73.3% | A549/ATCC NSCLC -59% | 786-0 renal -95.9% | COLO 205 colon -77.7% | DU-145 prostate -85.7% | K-562 leukemia -28.1% | MALME-3M melanoma -97.5% | MDA-MB-231 breast -93.1% | RXF 393 renal -96.1% | SF-268 CNS -56.2% | SF-295 CNS -100% | SF-539 CNS -100% | UACC-257 melanoma -86.6% | M14 melanoma -94%
